Most compounds without a hit are left out; they make up all but 6.8% or so of the library.
Autofluor 339 – intrinsic fluorescence of library compounds, ex339/em460 – biochemical, MLSMR library, data from DPM-DC assay, artefact control, profiling panel; AID 709; actives 5.5% (n = 65,000); fluorescence fold increase at 10 µM; compound autofluorescence, ex339/em460 nm, NADH buffer; hits give high values; 1 = no-compound wells, NADH background;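 active = at 10 µM, mean starting fluorescence two-fold or more over control wells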;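 note: signal is the first read of a kinetic run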
DPM-DC inhibit – blocks S. pneumoniae diphosphomevalonate decarboxylase; purified DPM-DC, PK/LDH coupled NADH fluorescence; calls only at 10 µM; actives 0.49% (n = 65,000); AID 556;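 active = the 320 compounds with the highest percent inhibition in the single-dose primary screen, excluding strongly autofluorescent ones, cut at about 32% in these data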;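 note: kinetic rate of NADH fluorescence loss reporting ADP formed by the decarboxylase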
Abs 340nm – absorbance at 340 nm; AID 708; compound absorbance at 340 nm, fold over control; fold change at 10 µM; 65,000 tested, under 10 active;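 active = at 10 µM dose, initial 340 nm absorbance at least 2 fold that of control wells; inactive = change under 2 fold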;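 note: initial absorbance extrapolated from kinetic A340 decline of NADH oxidation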
NADH coupling – inhibitors of enzymes used to reach an NAD/NADH endpoint; coupled PK/LDH NADH assays, four targets; IC50, µM (top dose mostly 10 µM), inactives show at the highest dose inhibition; actives 0.02% (n = 65,000);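 active = single-dose screening hits from any of four coupled enzyme assays that gave an IC50 when retested across doses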;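 note: the DPM-DC format reads NADH fluorescence rather than 340 nm absorbance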
Spn MK inh – S. pneumoniae mevalonate kinase inhibition; purified MK, PK/LDH-coupled NADH absorbance 340 nm; inhibition, % at 10 µM; actives 0.48% (n = 65,000);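 active = ranked among the strongest by inhibition in the single 10 µM screen, a fixed top-ranked set picked for dose follow-up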
Spn PMK inh – S. pneumoniae PMK inhibition; purified PMK, PK/LDH-coupled NADH absorbance 340 nm; inhibition, % at 10 µM; actives 0.49% (n = 65,000);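 active = top-ranked compounds by inhibition in the single 10 µM screen, taking a fixed number of the strongest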;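 note: 0% = full reaction with DMSO carrier and 100% = background rate without enzyme reaction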
An asterisk follows results filed as active.

What do the screens show for `CCOC(=O)Nc1ccc(OC)cc1S(=O)(=O)N1CCCCC1`?
Autofluor 339: 1.1; DPM-DC inhibit: inactive; Abs 340nm: 1; NADH coupling: 1%; Spn MK inh: 3; Spn PMK inh: 8

Results for CCOC(=O)C1CCN(c2nc(-c3ccccc3)nc3c2oc2ccccc23)CC1 ?
Autofluor 339: 2.1*; DPM-DC inhibit: inactive; Abs 340nm: 1; NADH coupling: 6%; Spn MK inh: 7; Spn PMK inh: 10

Results for CC(C)(C)NC(=O)CN(C(=O)C1(C)CC(=O)N=C2C=CC=CN21)C1CCCC1 (configuration not stated) ?
Autofluor 339: 3.8*; Abs 340nm: 1.1; NADH coupling: 11%; Spn MK inh: 0; Spn PMK inh: 21

What do the screens show for `CCNc1cc2n(c(=O)n1)CCc1cc(OC)c(OC)cc1-2`?
Autofluor 339: 2.7*; DPM-DC inhibit: inactive; Abs 340nm: 1.2; NADH coupling: 6%; Spn MK inh: 1; Spn PMK inh: 0

How did Cc1c(Cl)c(C(F)(F)F)nn1CC(=O)N1CCSCC1 do in these assays?
Autofluor 339: 1.1; DPM-DC inhibit: inactive; Abs 340nm: 1; NADH coupling: 2%; Spn MK inh: 7; Spn PMK inh: 0

How did O=c1c2c3nc4ccccc4nc3n(Cc3ccccc3)c2ncn1Cc1ccco1 do in these assays?
Autofluor 339: 3.3*; DPM-DC inhibit: inactive; Abs 340nm: 1.1; NADH coupling: 12%; Spn MK inh: 11; Spn PMK inh: 0

Results for O=C(Nc1ccc2oc(-c3ccncc3)nc2c1)c1ccccc1F ?
Autofluor 339: 3.7*; Abs 340nm: 1.1; NADH coupling: 15%; Spn MK inh: 14; Spn PMK inh: 16

What do the screens show for `O=c1[nH]c(=O)n(Cc2ccco2)c2c1C(C(F)(F)F)(C(F)(F)F)N=C(C1CCCCC1)N2`?
Autofluor 339: 2.1*; DPM-DC inhibit: inactive; Abs 340nm: 1.1; NADH coupling: 5%; Spn MK inh: 5; Spn PMK inh: 0

What do the screens show for `c1ccc(OCCCc2nc(-c3ccccn3)no2)cc1`?
Autofluor 339: 1.2; DPM-DC inhibit: inactive; Abs 340nm: 1.1; NADH coupling: 1%; Spn MK inh: 0; Spn PMK inh: 4

What do the screens show for `CCOC(=O)C1=C(C)NC2=C(C(=O)CC(C)(C)C2)C1c1ccc(N(C)C)cc1` (configuration not stated)?
Autofluor 339: 1.2; DPM-DC inhibit: inactive; Abs 340nm: 1; NADH coupling: 4%; Spn MK inh: 0; Spn PMK inh: 0

How did CCCCN(C(=O)NC(=O)C1=C(N2CCOCC2)/C(=C/c2ccccc2)CC1)S(C)(=O)=O do in these assays?
Autofluor 339: 2.1*; Abs 340nm: 1.1; NADH coupling: 5%; Spn MK inh: 9; Spn PMK inh: 0

What do the screens show for `O=C(O)c1cc(S(=O)(=O)N2CCOCC2)c(Sc2ccccn2)cc1Sc1ccccn1`?
Autofluor 339: 1.1; DPM-DC inhibit: inactive; Abs 340nm: 1.1; NADH coupling: 4%; Spn MK inh: 2; Spn PMK inh: 9

Results for CCOC(=O)c1c(NC(=O)c2nn(CC)cc2Br)c(C#N)cn1-c1ccccc1 ?
Autofluor 339: 1.1; DPM-DC inhibit: inactive; Abs 340nm: 0.99; NADH coupling: 11%; Spn MK inh: 2; Spn PMK inh: 4

What do the screens show for `Cc1cc(OCc2nn[nH]n2)c2c(C)c(Cc3ccccc3)c(=O)oc2c1`?
Autofluor 339: 3.9*; Abs 340nm: 1.1; NADH coupling: 10%; Spn MK inh: 7; Spn PMK inh: 12

How did COc1ccc(CNC(=O)c2ccc3c(c2)N(C)C(=O)CS3=O)cc1 (configuration not stated) do in these assays?
Autofluor 339: 1.1; DPM-DC inhibit: inactive; Abs 340nm: 1.1; NADH coupling: 4%; Spn MK inh: 6; Spn PMK inh: 5

How did O=C(Cn1c(=O)sc2ccccc21)Nc1ccccc1C(=O)O do in these assays?
Autofluor 339: 1.1; DPM-DC inhibit: inactive; Abs 340nm: 1; NADH coupling: 7%; Spn MK inh: 6; Spn PMK inh: 15

Results for CCCCn1c2nc3ccccc3nc2c2c(=O)n(CCC)cnc21 ?
Autofluor 339: 3.9*; Abs 340nm: 1.1; NADH coupling: 9%; Spn MK inh: 7; Spn PMK inh: 11

How did CCc1ccc(NC(=O)N(C2CCC(C)CC2)C2CCN(C(C)=O)CC2)cc1 (configuration not stated) do in these assays?
Autofluor 339: 0.91; DPM-DC inhibit: inactive; Abs 340nm: 1; NADH coupling: 8%; Spn MK inh: 0; Spn PMK inh: 15

High-throughput results deposited in PubChem by SRMLSC.
